We go through 19 molecules from PubChem BioAssay (Tox21).

Assay [1] in a line: qHTS assay for small molecule agonists of the p53 signaling pathway (AID 651631; calls by dose curve; also: nearly all actives have a fitted effect of over 15% in size; also: potency is read from the fitted curve at half-maximal effect). In a few lines: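 HCT-116 cells carrying a stable p53 response element–beta-lactamase reporter were plated, rested 5 h at 37 °C, then exposed to compound in DMSO for 16 h at 37 °C; reporter activity was read as FRET substrate fluorescence after 2 h at room temperature.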
(In general: qHTS replaces the single test concentration by a dilution series.)

Assay [2] can be described thus: qHTS assay for small molecules that induce genotoxicity in human embryonic kidney cells expressing luciferase-tagged ATAD5 (AID 651632). Also: nearly all actives have a fitted effect of over 15% in size. In a few lines: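 A rise in luciferase signal from ATAD5-tagged HEK293T cells marks genetic stress. Cells were exposed to compounds for 16 hr at 37C, 5% CO2, then luciferase was quantified after a 30 min room-temperature incubation with Amplite.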

Assay [3] in a line: qHTS assay for small molecule agonists of the p53 signaling pathway - cell viability (AID 651633; calls by dose curve; also: series mostly up to about 83 µM; nearly all actives have a fitted effect of over 30% in size). Put shortly:
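p53RE-bla cells, seeded at 4,000 per well and rested 5 h at 37 C/5% CO2, received compounds in DMSO for 16 h at 37 C. CellTiter-Glo was then added, and luminescence was read after 30 min at room temperature to gauge cytotoxicity.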

Assay [4] is described as follows: qHTS assay for small molecules that induce genotoxicity in human embryonic kidney cells expressing luciferase-tagged ATAD5 - cell viability (AID 651634; calls by dose curve; also: nearly all actives have a fitted effect of over 25% in size). Put shortly:
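Cytotoxicity counter-readout: after 15.5 hr compound treatment at 37C, live-cell protease activity in ATAD5-luciferase HEK293T cells measured by CellTiter-Fluor fluorescence, 30 min development at 37C.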

A short description of assay [5]: qHTS assay for small molecule disruptors of the mitochondrial membrane potential - cell viability (AID 720634; calls by dose curve;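 also: human HepG2 liver cancer cells; series mostly up to about 83 µM; nearly all actives have a fitted effect of over 20% in size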). Put shortly:
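Cytotoxicity was quantified from ATP content by CellTiter-Glo luminescence in the same wells as the MMP dye read-out. HepG2 (2,000 cells/well) were plated overnight and exposed to compounds for 1 hr at 37 C.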

The nature of assay [6]: qHTS assay for small molecule disruptors of the mitochondrial membrane potential (AID 720635). Also: potency is read from the fitted curve at half-maximal effect. Put shortly:
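HepG2 cells (2,000/well) attached overnight at 37C, then took compound for 1 hr at 37C, 5% CO2. Mito-MPS dye was added for 30 min; fluorescence was read at 490/535 nm (monomers) and 540/590 nm (aggregates).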

Assay [7] is described as follows: qHTS assay to test for compound auto fluorescence at 590 nm (red) in HepG2 cells (AID 720674). Put shortly: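 Rose Bengal sodium served as the red fluorophore standard. HepG2 monolayers (overnight attachment, MEM with 10% FBS) were exposed to test compounds for 1 hr at 37 C and read at Ex 540/Em 590 nm.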
A short description of assay [8]: qHTS assay to test for compound auto fluorescence at 535 nm (green) in HepG2 cells (AID 720675).
The nature of assay [9]: qHTS assay to test for compound auto fluorescence at 460 nm (blue) in HEK293 cells (AID 720678). Put shortly: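 Intrinsic compound fluorescence is recorded in live HEK293 cultures after overnight incubation at 37C, 5% CO2, using excitation 405 nm and emission 460 nm. Values are referenced to triamterene.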
Assay [10] in a line: qHTS assay to test for compound auto fluorescence at 590 nm (red) in HEK293 cells (AID 720679). In a few lines: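 Red autofluorescence, HEK293 cells: 2,000 cells/well; attach 4-5 hr 37C; add 23 nL cpd or DMSO; incubate o/n 37C 5% CO2; read Ex540/Em590; Rose Bengal sodium reference.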

Results filed as inconclusive are left out. Active and inactive are the calls of the source. Unless noted, calls follow the shape of the dose curve; as a rule, active = well fitted curve in the direction sought with a large enough effect in the repeat runs; inconclusive = weak or mixed curves; inactive = no such curve, though single readings can be large; an effect the other way counts as inactive or inconclusive. Starred links: 1 amine or outer side, 2 acyl side, 3 side chain; linkers in the order of their positions; H or OH if unused. Positions of bridges follow the written chain, without caps; N, C: chain ends. Non-standard residues stand in square brackets, D forms with d. Residues, ends and D or L forms follow the SMILES beside them. *: point of attachment. X5 = NC1=N[C@@H]([C@H](N[*:1])C(=O)[*:2])C[C@H](O)N1; ΔAla(Z-3-ureido) = NC(=O)N/C=C(\N)C(=O)O; β3hOrn = NCCC[C@H](N)CC(=O)*; Dap = NC[C@H](N)C(=O)O

In the case of `NCCCC[C@H](NC(=O)[C@@H]1CCCN1C(=O)[C@@H]1CSSC[C@H](N)C(=O)N[C@@H](Cc2ccccc2)C(=O)N[C@@H](Cc2ccccc2)C(=O)N[C@@H](CCC(N)=O)C(=O)N[C@@H](CC(N)=O)C(=O)N1)C(=O)NCC(N)=O`, the Potency entry in assay [1], in assay [2], in [3], in assay [4], in assay [5] and in assay [6] was “inactive” throughout. Besides, the Potency entry in assay [7], in assay [8], in assay [9] and in assay [10] was “inactive” throughout.

As to `Cc1cc(-n2c(=O)[nH]c(=O)n(C)c2=O)ccc1Oc1ccc(S(=O)(=O)C(F)(F)F)cc1`, the Potency entry in assay [1], in [2], in assay [3], in assay [4], in assay [5] and in assay [6] was “inactive” throughout. Besides, the Potency result in [7], in assay [8], in assay [9] and in assay [10] was “inactive” in each case.

Turning to `CCC(=O)OCC(=O)[C@@]1(OC(=O)CC)[C@H](C)C[C@H]2[C@@H]3CCC4=CC(=O)C=C[C@]4(C)[C@@]3(F)[C@@H](O)C[C@@]21C`, the Potency entry in assay [1], in assay [2], in assay [3], in assay [4], in assay [5] and in assay [7] was “inactive” each time. Further, the Potency result in assay [8], in assay [9] and in [10] was “inactive” throughout. In addition, the Potency in [6] is 29.8 µM (active).

In the case of `CCCCCCCCCCCCCCCCCCCCCC(=O)Nc1ccn([C@@H]2O[C@H](CO)[C@@H](O)[C@@H]2O)c(=O)n1`, the Potency in assay [1] was 11.9 µM (active). The Potency entry in assay [2], in [3], in assay [4], in [5], in assay [6] and in assay [7] was “inactive” throughout. Moreover, the Potency result in [8], in [9] and in assay [10] was “inactive” in each case.

For the molecule `COC(=O)[C@H]1[C@H]2C[C@@H]3c4[nH]c5cc(OC)ccc5c4CCN3C[C@H]2C[C@H](OC)[C@@H]1OC`, the Potency result in assay [1], in [2], in assay [3], in assay [4], in assay [5] and in assay [6] was “inactive” each time. Also, the Potency result in [7], in assay [8] and in [10] was “inactive” in each case.

Take `CC1(O)CCC(C(C)(C)O)CC1` (configuration not stated): the Potency result in [1], in [2], in assay [3], in [4], in assay [5] and in assay [7] was “inactive” each time. Besides, the Potency result in [8] and in assay [9] was “inactive” each time.

Consider `CCN(CC)c1ccc(N=Nc2ccc(S(=O)(=O)N(C)C)cc2)c(S(=O)(=O)NCC[n+]2ccccc2)c1`, for which the Potency entry in assay [1], in assay [2], in assay [3], in [4], in assay [5] and in [6] was “inactive” in each case. Also, the Potency entry in assay [7], in [8], in [9] and in assay [10] was “inactive” each time.

Turning to `O=C[C@H](O)[C@@H](O)[C@H](O[C@H]1O[C@H](CO)[C@@H](O[C@H]2O[C@H](CO)[C@@H](O)[C@H](O)[C@H]2O)[C@H](O)[C@H]1O)[C@H](O)CO`, the Potency entry in assay [1], in assay [2], in assay [3], in assay [4], in assay [5] and in [6] was “inactive” each time. The Potency result in assay [7], in assay [8], in [9] and in assay [10] was “inactive” throughout.

As for `NCCC[C@H](N)CC(=O)N[C@H]1CNC(=O)[C@H]([C@H]2C[C@H](O)NC(N)=N2)NC(=O)/C(=C/NC(N)=O)NC(=O)[C@H](CO)NC(=O)[C@H](CO)NC1=O` (β3hOrn-[Dap]SS[ΔAla(Z-3-ureido)][X5]; lactam 1-C), the Potency result in assay [1], in assay [2], in [3], in assay [4], in assay [5] and in assay [6] was “inactive” each time. Also, the Potency entry in [7], in assay [8], in assay [9] and in [10] was “inactive” throughout.

Regarding `CCN(CC)CCOC(=O)c1cccnc1`, the Potency entry in assay [1], in assay [2], in assay [3], in [4], in assay [5] and in assay [7] was “inactive” in each case. Moreover, the Potency result in [8], in assay [9] and in assay [10] was “inactive” in each case.

In the case of `CCC(C)[C@@H](N)C(=O)O` (some centres not stated), the Potency result in assay [1], in [2], in assay [3], in [4], in assay [5] and in assay [7] was “inactive” in each case. Further, the Potency result in assay [8] and in assay [9] was “inactive” each time.

Turning to `C=CCN1CCCC1CNC(=O)c1cc(S(N)(=O)=O)cc(OC)c1OC` (configuration not stated), the Potency entry in [1], in assay [2], in assay [3], in assay [4], in [5] and in assay [6] was “inactive” each time. The Potency entry in [7], in [8], in assay [9] and in assay [10] was “inactive” throughout.

Take `CCOC(=O)Nc1ccc2c(c1)N(C(=O)CN(C)C)c1ccccc1CC2`: the Potency entry in [1], in [2], in assay [3], in assay [4], in assay [5] and in [7] was “inactive” throughout. In addition, the Potency entry in [8], in [9] and in [10] was “inactive” in each case.

As for `CCOC(=O)CCC(=O)O[C@H]1[C@H](O[C@@H]2[C@@H](C)[C@H](O[C@H]3C[C@@](C)(OC)[C@@H](O)[C@H](C)O3)[C@@H](C)C(=O)O[C@H](CC)[C@@](C)(O)[C@H](O)[C@@H](C)C(=O)[C@H](C)C[C@@]2(C)O)O[C@H](C)C[C@@H]1N(C)C`, the Potency entry in assay [1], in [2], in assay [3], in assay [4], in assay [5] and in assay [7] was “inactive” throughout. In addition, the Potency entry in [8], in assay [9] and in assay [10] was “inactive” throughout.

`CCCN(CC)C(CC)C(=O)Nc1c(C)cccc1C` (configuration not stated): the Potency entry in assay [1], in assay [2], in assay [3], in [4], in assay [5] and in [7] was “inactive” in each case. For the same molecule, the Potency entry in assay [8] and in assay [9] was “inactive” in each case.

Consider `CCCCCCCCCCCCCCCC(=O)OC[C@@H](NC(=O)C(Cl)Cl)[C@H](O)c1ccc([N+](=O)[O-])cc1`, for which the Potency result in assay [1], in assay [2], in assay [3], in assay [4], in [5] and in [7] was “inactive” in each case. In addition, the Potency entry in [8], in [9] and in [10] was “inactive” throughout. Moreover, in assay [6], the Potency is 33.5 µM (active).

For `CC(=O)N(CC(C)C(=O)O)c1c(I)cc(I)c(N)c1I` (configuration not stated), the Potency entry in [1], in assay [2], in assay [3], in assay [4], in assay [5] and in assay [7] was “inactive” each time. Besides, the Potency entry in [8], in [9] and in assay [10] was “inactive” throughout.

`COC1=C(C(=O)O)N2C(=O)[C@@H](NC(=O)[C@H](N)C3=CCC=CC3)[C@H]2SC1`: the Potency result in assay [1], in assay [2], in assay [3], in [4], in assay [5] and in assay [6] was “inactive” in each case. Besides, the Potency entry in assay [7], in assay [8], in assay [9] and in [10] was “inactive” in each case.

In the case of `COc1ccc(CCNC[C@H](O)c2ccc(O)cc2)cc1OC`, the Potency result in [1], in assay [2], in [3], in [4], in assay [5] and in assay [7] was “inactive” in each case. For the same molecule, the Potency entry in assay [8] and in assay [9] was “inactive” in each case.
